# Measured values from PubChem BioAssay (NCATS).
# Several values for one entry are separate records, joined by “and”; a condition that tells them apart may be missing. Equal values may be shown once. Inconclusive results are not listed. A call without a number means that no potency is given here. Values without a mark were called inactive. Activity calls are given as the source filed them. The call rests on the fitted dose curve; in most records, active means well fitted curve in the direction sought with a large enough effect; inconclusive means small, poorly fitted or top-dose-only effect, or another doubt; inactive means no such curve, though single readings can be large; an effect the other way counts as inactive or inconclusive.
# Assays:
# [1] = biological target: N-terminal Xaa-Pro-Lys N-methyltransferase 1 (Homo sapiens) (UniProt Q9BV86); assay: qHTS Assay for Inhibitors of N-terminal methyltransferase 1 (NTMT1): LOPAC validation of the NTMT1 SAHH-coupled ThioGlo3 Assay (AID 1347143);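 further: SAH from peptide methylation measured as thiol fluorescence via SAHH coupling and ThioGlo3; nearly all actives have a fitted effect of over 70% in size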; further: potency means the concentration at half of the fitted maximal effect
# Chain of N-terminal Xaa-Pro-Lys N-methyltransferase 1 (Homo sapiens) (Q9BV86 whole entry, looked up): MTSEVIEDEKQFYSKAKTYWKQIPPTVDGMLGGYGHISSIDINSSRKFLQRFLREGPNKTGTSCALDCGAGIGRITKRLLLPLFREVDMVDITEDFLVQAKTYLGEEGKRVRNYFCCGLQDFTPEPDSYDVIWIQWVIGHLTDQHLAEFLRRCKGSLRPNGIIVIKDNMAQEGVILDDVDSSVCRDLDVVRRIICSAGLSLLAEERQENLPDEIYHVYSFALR
# Procedure, shortened: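 Steps: dispense 125nM NTMT1; pin-transfer test compounds at several concentrations, with 1uM RCC1-6 peptide as control; incubate 1 min; start with reagent holding 100uM SAM, 10uM SAHH, 15uM ThioGlo3; read at 0 and 30 min.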
# [2] = biological target: Furin (Homo sapiens) (UniProt P09958); assay: Furin counterscreen qHTS for Zika virus inhibitors (AID 1347149); further: nearly all actives have a fitted effect of over 70% in size; further: potency means the concentration at half of the fitted maximal effect;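 on activity change, negative = inhibition: purified recombinant full-length human furin enzyme at 5 nM; fluorescence gain from furin cutting a BOC-RVRR-AMC peptide substrate over 15 min; top concentration of the series differs between compounds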
# Chain of Furin (Homo sapiens) (P09958 whole entry, looked up): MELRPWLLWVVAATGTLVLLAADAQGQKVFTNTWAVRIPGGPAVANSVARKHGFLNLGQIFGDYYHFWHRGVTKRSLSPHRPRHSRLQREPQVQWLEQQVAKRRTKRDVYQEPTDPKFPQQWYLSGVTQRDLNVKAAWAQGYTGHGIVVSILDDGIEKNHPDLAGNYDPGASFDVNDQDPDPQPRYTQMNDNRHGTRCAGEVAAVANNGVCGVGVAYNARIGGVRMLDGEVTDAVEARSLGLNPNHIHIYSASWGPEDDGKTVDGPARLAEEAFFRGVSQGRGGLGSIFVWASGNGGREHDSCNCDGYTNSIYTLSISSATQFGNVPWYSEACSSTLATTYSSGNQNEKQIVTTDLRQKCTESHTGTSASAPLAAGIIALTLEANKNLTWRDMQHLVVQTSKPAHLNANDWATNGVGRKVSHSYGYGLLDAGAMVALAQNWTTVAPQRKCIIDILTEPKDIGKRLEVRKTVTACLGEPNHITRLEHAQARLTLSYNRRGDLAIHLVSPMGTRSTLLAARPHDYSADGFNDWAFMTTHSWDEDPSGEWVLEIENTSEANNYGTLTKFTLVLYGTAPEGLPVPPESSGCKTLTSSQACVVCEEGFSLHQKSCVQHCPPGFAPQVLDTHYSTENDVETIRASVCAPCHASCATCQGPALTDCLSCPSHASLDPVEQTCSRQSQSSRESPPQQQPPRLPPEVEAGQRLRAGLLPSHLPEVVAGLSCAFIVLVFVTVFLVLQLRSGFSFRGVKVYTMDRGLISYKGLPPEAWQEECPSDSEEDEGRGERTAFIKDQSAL
# Procedure, shortened: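 Counterscreen measures cleavage of 2 microM BOC-RVRR-AMC, below its ~15 microM Km, by 5 nM full-length human furin at pH 7.0 after a 15-min compound preincubation. Inhibition derives from the 15-min fluorescence increase at 37C.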
# [3] = test system: Zika virus NS2B-NS3 protease (unlinked); assay: Optimization of GU AMC qHTS for Zika virus inhibitors: Unlinked NS2B-NS3 protease assay (AID 1347151); further: nearly all actives have a fitted effect of over 80% in size; further: potency means the concentration at half of the fitted maximal effect; on activity change, negative = inhibition: series mostly up to about 52 µM
# Procedure, shortened: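 In this qHTS, compounds acted on 25 nM unlinked Zika NS2B–NS3 in pH 8.0 Tris/Tween buffer. Cleavage of an AMC peptide ran 15 min at room temperature, to about 20% conversion.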
# [4] = test system: Zika virus NS2B-NS3 protease (unlinked complex); assay: Primary screen GU Rhodamine qHTS for Zika virus inhibitors: Unlinked NS2B-NS3 protease assay (AID 1347159); further: nearly all actives have a fitted effect of over 60% in size
# Procedure, shortened: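 Enzyme 25 nM in Tris-HCl pH 8.0 + 0.01% Tween 20; compounds up to 114 microM, 15 min RT dark; + Rhod110 substrate 1.5 microM; read t0 and 15 min; delta fluorescence → % inhibition → 4-parameter Hill fit.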
# [5] = test system: Zika virus NS2B-NS3 protease (linked construct); assay: Primary screen NINDS Rhodamine qHTS for Zika virus inhibitors (AID 1347160); further: nearly all actives have a fitted effect of over 55% in size
# Procedure, shortened: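 Enzyme (25 nM, linked NS2B-NS3) was preincubated 15 min with compound in 10 mM Tris-HCl pH 8.0, 0.01% Tween 20. Rhodamine110 substrate (1.5 microM) was then added and fluorescence read at start and after 15 min.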
# [6] = Vero cells viability qHTS for Zika virus inhibitors (AID 1347167)
# Procedure, shortened: (§1)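 qHTS titration; 24-48 h compound exposure, 37 degrees C/5% CO2; DMEM, 4% FBS; CellTiter Glo ATP luminescence.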
# [7] = HepG2 cells viability qHTS for Zika virus inhibitors (AID 1347168)
# Procedure, shortened: as §1
# [8] = Tertiary RLuc qRT-PCR qHTS assay for Zika virus inhibitors (AID 1347169); further: nearly all actives have a fitted effect of over 55% in size; further: potency means the concentration at half of the fitted maximal effect; on activity change, negative = inhibition: top concentration of the series differs between compounds
# Procedure, shortened: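 Inhibition of ZIKV-RLuc replication in Vero cells, read as Renilla luminescence 1-1.5 hrs after live-cell substrate addition, following 48-72 hrs infection at MOI 1-2 in presence of compound.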
# [9] = test system: Zika virus NS2B-NS3 protease; assay: Primary screen GU AMC qHTS for Zika virus inhibitors (AID 1347154); further: nearly all actives have a fitted effect of over 70% in size; further: potency means the concentration at half of the fitted maximal effect
# Procedure, shortened: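 Unlinked Zika NS2B hydrophilic domain–NS3 protease complex at 25 nM in 10 mM Tris-HCl pH 8.0, 0.01% Tween 20, with an AMC peptide substrate. Fluorescence change (340/450 nm) over 15 min at room temperature, normalized to controls, fitted to 4-parameter Hill.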
# [10] = OV-KATE Cancer Cell Toxicity qHTS against the NCATS CANVASS Library (AID 1347345)
# Procedure, shortened: (§2)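 In this cytotoxicity screen, 1000 cells per well rested 4 hours, then received compound (11 concentrations) for a 72-hour incubation; an ATP-dependent luminescent signal (CellTiter-Glo) was the endpoint.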
# [11] = HPAF-II Cancer Cell Toxicity qHTS against the NCATS CANVASS Library (AID 1347346); further: series mostly up to about 38 µM; nearly all actives have a fitted effect of over 55% in size
# Procedure, shortened: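 First, HPAF-II cells are plated (1000 cells/well) and held 4 h at 37 degrees C. Next, compounds are pin-transferred as an 11-point series. After 72 h, CellTiter-Glo is added and luminescence measured.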
# [12] = UWB1.289 Cancer Cell Toxicity qHTS against the NCATS CANVASS Library (AID 1347347); further: series mostly up to about 38 µM; nearly all actives have a fitted effect of over 60% in size
# Procedure, shortened: as §2
# [13] = OV-SAHO Cancer Cell Toxicity qHTS against the NCATS CANVASS Library (AID 1347348); further: series mostly up to about 38 µM; nearly all actives have a fitted effect of over 55% in size
# Procedure, shortened: as §2
# [14] = test system: Zika virus NS2B-NS3 protease (linked construct); assay: Confirmatory screen NINDS AMC qHTS for Zika virus inhibitors (AID 1347152); further: nearly all actives have a fitted effect of over 70% in size; further: potency means the concentration at half of the fitted maximal effect;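 on activity change, negative = inhibition: AMC fluorescence gain from cleaved Bz-Nle-KRR-AMC substrate over 15 min; top concentration of the series differs between compounds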
# Procedure, shortened: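 Concentration-response confirmation used the NINDS linked protease (NS2B hydrophilic domain joined to NS3 protease domain), 1 nM, with a 15-min compound preincubation. Substrate, Nle-KRR-AMC at 10 microM, was read by UV fluorescence before and after 15 min.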
# [15] = test system: Zika virus NS2B-NS3 protease (unlinked complex); assay: Confirmatory screen GU AMC qHTS for Zika virus inhibitors (AID 1347153); further: nearly all actives have a fitted effect of over 70% in size
# Procedure, shortened: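 Fluorescence change (ex 340/em 450 nm) over 15 min, ~20% substrate conversion, normalized to no-inhibitor and no-enzyme controls, then Hill-fitted. Unlinked protease at 25 nM; AMC peptide 10 µM.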
# [16] = Confirmatory screen NINDS Rhodamine qHTS for Zika virus inhibitors (AID 1347161); further: nearly all actives have a fitted effect of over 60% in size; further: potency means the concentration at half of the fitted maximal effect;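 on activity change, negative = inhibition: purified Zika NS2B-NS3 protease with linked NS2B cofactor domain and Rhodamine110 peptide substrate; series mostly up to about 110 µM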
# Procedure, shortened: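 Purified linked NS2B-NS3 protease (NS2B hydrophilic domain joined to NS3 protease by flexible linker), 25 nM in 10 mM Tris-HCl pH 8.0, 0.01% Tween 20. Compounds titrated, 15 min preincubation at room temperature; 1.5 microM Rhodamine110 substrate, FITC fluorescence change over 15 min.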
# [17] = Confirmatory screen GU Rhodamine qHTS for Zika virus inhibitors qHTS (AID 1347157); details: purified enzyme assay, Rhodamine110 substrate fluorescence, 15 min
# Procedure, shortened: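 Compounds, tested up to 114 microM, were incubated for 15 minutes with 25 nM unlinked NS2B-NS3 protease at pH 8.0. Cleavage of 1.5 microM Rhodamine110 substrate was then followed by fluorescence for 15 minutes.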
# [18] = test system: Zika virus NS2B-NS3 protease (linked); assay: 384 well plate NINDS AMC confirmatory qHTS for Zika virus inhibitors (AID 1347163); details: Recombinant NS2B-NS3 protease, Ac-VKTGKR-AMC fluorescence; further: potency means the concentration at half of the fitted maximal effect; nearly all actives have a fitted effect of over 50% in size
# Procedure, shortened: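 Fluorescence at 355/460 nm was read after 25 minutes of cleavage of 30 microM Ac-VKTGKR-AMC at room temperature, in the dark. Before substrate addition, compounds (up to 1 mM final) sat ~15 minutes with 5, 30 or 60 nM linked protease. Signals were normalized to no-enzyme and no-inhibitor wells.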
# [19] = test system: Zika virus NS2B-NS3 protease (linked construct); assay: 384 well plate NINDS Rhodamine confirmatory qHTS for Zika virus inhibitors (AID 1347164); further: nearly all actives have a fitted effect of over 65% in size; further: potency means the concentration at half of the fitted maximal effect; on activity change, negative = inhibition: top concentration of the series differs between compounds
# Procedure, shortened: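 Cleavage of Ac-LKRR-Rhodamine 110 (10 microM final) by linked protease (final 5, 30 or 60 nM) was followed as fluorescence at 485/538 nm after 25 min, room temperature, dark. Compounds preincubated ~15 min.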
smiles,measurement,setting,value
C[C@@H]1O[C@@H](O[C@H]2C[C@@H](O)[C@]3(CO)[C@H]4[C@H](O)C[C@]5(C)[C@@H](C6=CC(=O)OC6)CC[C@]5(O)[C@@H]4CC[C@]3(O)C2)[C@H](O)[C@H](O)[C@H]1O,Potency,[1],inactive
same,Potency,[2],inactive
same,Potency,[3],inactive
same,Potency,[4],inactive
same,Potency,[5],inactive
same,outcome,[6],inactive
same,outcome,[7],inactive
same,Potency,[8],117 nM (active) and 58.7 nM (active)
CC[N+](CC)(CC)CC,Potency,[1],inactive
same,Potency,[9],inactive
NCC(O)c1ccc(O)cc1 (stereo not drawn),Potency,[1],inactive
same,Potency,[3],inactive
same,Potency,[9],inactive
same,Potency,[5],inactive
same,outcome,[10],inactive
same,outcome,[11],inactive
same,outcome,[12],inactive
same,outcome,[13],inactive
NCC(CC(=O)O)c1ccc(Cl)cc1 (stereo not drawn),Potency,[1],inactive
same,Potency,[3],inactive
same,"activity change, negative = inhibition",[9],-12.9% [at 0.59 µM]
CC(=O)[C@H]1CC[C@H]2[C@@H]3CC[C@H]4C[C@](C)(O)CC[C@]4(C)[C@H]3CC[C@]12C,Potency,[1],inactive
same,Potency,[3],inactive
Cn1c(CCCC(=O)O)nc2cc(N(CCCl)CCCl)ccc21,Potency,[1],56.2 µM (active)
same,Potency,[9],inactive
C[C@H]1O[C@@H](O[C@H]2[C@@H](O)C[C@H](O[C@H]3[C@@H](O)C[C@H](O[C@H]4CC[C@@]5(C)[C@H](CC[C@@H]6[C@@H]5CC[C@]5(C)[C@@H](C7=CC(=O)OC7)CC[C@]65O)C4)O[C@@H]3C)O[C@@H]2C)C[C@H](O)[C@@H]1O,Potency,[2],inactive
same,Potency,[3],inactive
same,Potency,[9],inactive
same,Potency,[4],inactive
same,Potency,[5],inactive
same,outcome,[6],inactive
same,Potency,[8],107 nM (active)
CC(C)=CCOc1c2occc2cc2ccc(=O)oc12,Potency,[3],inactive
same,Potency,[9],inactive
CC(=O)[C@H]1CC[C@H]2[C@@H]3CC[C@H]4C[C@H](O)CC[C@]4(C)[C@H]3C(=O)C[C@]12C,Potency,[1],inactive
same,Potency,[3],inactive
same,Potency,[9],inactive
NCC1(CC(=O)O)CCCCC1,Potency,[1],inactive
same,Potency,[3],inactive
c1ccc2c(c1)OCC(C1=NCCN1)O2 (stereo not drawn),Potency,[1],56.2 µM (active)
same,Potency,[3],inactive
same,Potency,[9],inactive
CC[C@@H](CO)NC(=O)[C@@H]1C=C2c3cccc4c3c(cn4C)C[C@H]2N(C)C1,Potency,[1],56.2 µM (active)
c1ccc(C2CC2)c(OCC2=NCCN2)c1,Potency,[1],inactive
same,Potency,[3],inactive
same,Potency,[9],inactive
Cc1cccc(C)c1NC(=O)CN1CCCC1=O,Potency,[1],inactive
same,Potency,[3],inactive
same,Potency,[9],inactive
N#CC(C#N)=Cc1ccc(O)c(O)c1,Potency,[1],56.2 µM (active)
NN=C(N)N,Potency,[1],inactive
same,Potency,[3],inactive
CC(O)(CS(=O)(=O)c1ccc(F)cc1)C(=O)Nc1ccc(C#N)c(C(F)(F)F)c1 (stereo not drawn),Potency,[3],inactive
same,Potency,[9],inactive
same,Potency,[4],inactive
same,Potency,[5],inactive
CN1C[C@H](CNC(=O)OCc2ccccc2)C[C@@H]2c3cccc4c3c(cn4C)C[C@H]21,Potency,[3],23.8 µM (active)
same,Potency,[14],inactive
same,Potency,[15],inactive
same,Potency,[16],inactive
same,outcome,[6],inactive
same,outcome,[7],inactive
same,Potency,[8],inactive
COc1ccccc1N1CCNCC1,Potency,[1],inactive
same,Potency,[3],inactive
same,Potency,[9],inactive
CCCN1CCC[C@@H]2Cc3[nH]ncc3C[C@H]21,Potency,[1],inactive
same,Potency,[3],inactive
N[C@@H](Cc1ccc(Oc2cc(I)c(O)c(I)c2)c(I)c1)C(=O)O,Potency,[2],30.4 µM (active)
same,Potency,[17],6.31 µM (active)
same,Potency,[16],11.2 µM (active) and 4.94 µM (active)
same,Potency,[18],50.1 µM (active)
same,Potency,[19],inactive
same,outcome,[6],inactive
same,outcome,[7],inactive
same,Potency,[8],inactive
CC(CCc1ccccc1)NC(C)C(O)c1ccc(O)cc1 (stereo not drawn),Potency,[1],inactive
same,Potency,[3],inactive
O=c1oc2ccccc2c(O)c1C(CC(O)c1ccc(-c2ccc(Br)cc2)cc1)c1ccccc1 (stereo not drawn),Potency,[2],26.4 µM (active)
same,Potency,[9],14.1 µM (active)
same,Potency,[17],7.94 µM (active)
same,Potency,[16],3.16 µM (active)
same,Potency,[18],31.6 µM (active)
same,Potency,[19],6.31 µM (active)
Cc1ccc(-c2nc3ccc(C)cn3c2CC(=O)N(C)C)cc1,Potency,[2],8.55 µM (active)
same,Potency,[14],27.1 µM (active)
same,Potency,[16],inactive
same,outcome,[6],inactive
same,outcome,[7],inactive
same,Potency,[8],inactive
COc1ccc(C(CN(C)C)C2(O)CCCCC2)cc1 (stereo not drawn),Potency,[1],inactive
same,Potency,[3],inactive
CCN(C(C)=O)c1cccc(-c2ccnc3c(C#N)cnn23)c1,Potency,[2],24.1 µM (active)
same,Potency,[14],27.1 µM (active)
same,Potency,[16],inactive
same,outcome,[6],inactive
same,outcome,[7],inactive
same,Potency,[8],inactive
